Measured values from ChEMBL document CHEMBL1961873, “Compounds: GSK PKIS; Assays: Nanosyn kinase panel” (2012).

Target: T1, Serine/threonine-protein kinase Nek9 (Homo sapiens) (UniProt Q8TD19)
T1 sequence (whole entry): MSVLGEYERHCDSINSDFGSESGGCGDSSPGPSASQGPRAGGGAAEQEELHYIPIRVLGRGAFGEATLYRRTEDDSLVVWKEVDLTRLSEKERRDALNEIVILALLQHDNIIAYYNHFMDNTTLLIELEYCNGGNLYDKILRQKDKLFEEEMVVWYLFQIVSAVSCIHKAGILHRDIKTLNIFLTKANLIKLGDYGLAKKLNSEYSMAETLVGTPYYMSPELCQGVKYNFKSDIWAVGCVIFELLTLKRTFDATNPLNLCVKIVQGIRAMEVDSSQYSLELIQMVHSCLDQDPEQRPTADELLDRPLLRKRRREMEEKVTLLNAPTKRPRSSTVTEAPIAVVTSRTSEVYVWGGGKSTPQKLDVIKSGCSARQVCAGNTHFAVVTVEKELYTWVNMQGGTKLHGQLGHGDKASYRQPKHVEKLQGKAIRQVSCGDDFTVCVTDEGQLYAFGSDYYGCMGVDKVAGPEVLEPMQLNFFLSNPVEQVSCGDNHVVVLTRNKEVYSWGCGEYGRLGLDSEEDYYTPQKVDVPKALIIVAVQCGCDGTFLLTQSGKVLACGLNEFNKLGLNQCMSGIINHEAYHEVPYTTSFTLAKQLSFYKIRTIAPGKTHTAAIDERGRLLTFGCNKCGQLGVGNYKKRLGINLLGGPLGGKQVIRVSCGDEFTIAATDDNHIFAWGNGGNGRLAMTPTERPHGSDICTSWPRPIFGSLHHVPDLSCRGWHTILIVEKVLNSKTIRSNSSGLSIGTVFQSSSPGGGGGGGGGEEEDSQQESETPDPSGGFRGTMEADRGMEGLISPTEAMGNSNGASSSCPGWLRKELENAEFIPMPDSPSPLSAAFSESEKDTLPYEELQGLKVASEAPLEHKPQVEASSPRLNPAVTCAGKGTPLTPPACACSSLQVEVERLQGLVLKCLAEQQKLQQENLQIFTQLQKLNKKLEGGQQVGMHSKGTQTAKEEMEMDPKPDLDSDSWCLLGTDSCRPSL
Settings: at 1 µM
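Also: each value is a mean percent inhibition of NEK9.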

| Structure (SMILES) | inhibition [%] |
| --- | --- |
| NC(=O)c1ccc(Oc2nccc(-c3c(-c4ccc(F)cc4)ncn3C3CCNCC3)n2)cc1 | 4.67 |
| COc1ccc(-c2ccc3c(NC(=O)C4CC4)n[nH]c3n2)cc1 | 3.42 |
| Cc1ccc(C(=O)NC2CCC2)cc1-c1ccc(C(=O)NCC2CC2)cc1 | 5.58 |
| CN(c1ccc(NC(=O)Nc2c(Cl)cccc2Cl)cc1)c1ccnc(Nc2cccc(CS(C)(=O)=O)c2)n1 | -6.03 |
| O=C(Nc1ccc(Oc2ccc3[nH]c(NC(=O)c4ccccc4)nc3c2)cc1)Nc1cc(C(F)(F)F)ccc1F | 10.3 |
| Clc1ccc(CNc2nccc(-c3cnn4ncccc34)n2)cc1 | -2.99 |
| NC(=O)c1cc(-c2ccc(F)cc2)cc(-c2ccncc2)c1N | 19.1 |
| NS(=O)(=O)c1ccc(Nc2cc(-c3ccc(O)c(F)c3)n[nH]2)cc1 | 2.31 |
| CCc1nccc2c1nc(-c1nonc1N)n2CC | 2.52 |
| Fc1ccc(-c2ncn(C3CCNCC3)c2-c2ccnc(Oc3ccc4c(c3)OCO4)n2)cc1 | 7.95 |
| CS(=O)(=O)CCNCc1cc(-c2cc3c(Nc4ccc(OCc5cccc(F)c5)c(Cl)c4)ncnc3s2)cs1 | 8.5 |
| CCc1cccc(CC)c1/C=C/c1cncc(C(=O)NC)c1 | -1.94 |
| COc1ccc(C2=C(N3CCc4ccccc43)C(=O)NC2=O)cc1 | 7.64 |
| COc1cccc(/C=N/Nc2ncnc3c2cnn3-c2cccc(OC)c2)c1 | 11.2 |
| N#Cc1ccc(Oc2nccc(-c3c(-c4ccc(F)cc4)ncn3C3CCNCC3)n2)cc1 | 9.35 |
| O=C(Nc1n[nH]c2cc(-c3ccccc3)ccc12)C1CC1 | 5.87 |
| FC(F)(F)c1cccc(Nc2nccc(-c3cnn4nc(-c5ccccc5)ccc34)n2)c1 | 8.66 |

| Structure (SMILES) | inhibition [%] |
| --- | --- |
| COC(=O)Nc1nc2ccc(Sc3ccc(NC(=O)Nc4cc(C(F)(F)F)ccc4F)cc3)cc2[nH]1 | -0.45 |
| NC(=O)c1cc(-c2ccncc2)cc(-c2ccccc2)c1N | 3.74 |
| Fc1ccc(-c2ncn(CCCN3CCOCC3)c2-c2ccncc2)cc1 | 3.15 |
| O=C1Nc2ccccc2/C1=C/Nc1ccc(-n2cncn2)cc1 | 12.4 |
| CS(=O)(=O)CCNCc1ccc(-c2ccc3ncnc(Nc4ccc(OCc5ccccc5)c(Br)c4)c3c2)o1 | 5.79 |
| O=C(Nc1n[nH]c2nc(-c3ccc(O)cc3)c(Br)cc12)C1CC1 | 13.2 |
| CCN(CC)Cc1ccc(Nc2nccc(-c3cnn4ncccc34)n2)cc1 | 13.7 |
| COc1cc2ncn(-c3cc(OCc4ccccc4C(F)(F)F)c(C(C)=O)s3)c2cc1OC | 5.55 |
| O=C(Nc1n[nH]c2nc(-c3ccco3)ccc12)C1CC1 | -0.33 |
| Nc1nccc(-c2c(-c3ccc(F)cc3)ncn2C2CCC(O)CC2)n1 (centres undefined) | -1.68 |
| C/C(Nc1ccc(S(N)(=O)=O)cc1)=C1/C(=O)Nc2ccccc21 | 1.67 |
| O=C1NC(=O)C(c2cccc(Cl)c2)=C1Nc1ccc(Cl)c(C(=O)O)c1 | 2.04 |
| O=C(Nc1n[nH]c2cc(-c3cc(F)ccc3F)ccc12)C1CC1 | 10.9 |
| COc1ccc2cc(-c3c(-c4ccncc4)nc(-c4ccc(S(C)(=O)=O)cc4C)n3C)ccc2c1 | 18.2 |
| Fc1ccc(-c2ncn(C3CCNCC3)c2-c2ccnc(Oc3ccc(F)c(F)c3)n2)cc1 | 6.01 |
| CCc1ccc(Oc2nccc(-c3c(-c4ccc(F)cc4)ncn3C3CCNCC3)n2)cc1 | -3 |
| CCC(=O)Nc1ccc(C)c(-c2ccc(C(=O)NCC3CC3)cc2)c1 | 10.2 |
